DUSP3 inh: blocks human VHR1 dual specificity phosphatase; recombinant VHR phosphatase, pNPP absorbance; inhibition, % at 13.3 µM; 290,000 compounds, 0.52% hits; in the data active = inhibition above about 50%
GDH-TPI inh: inhibits GDH-TPI coupling enzymes, artifact for Mtb FBA screen; inhibition, % at 4.8 µM; GDH-TPI coupled enzyme counterscreen, NADH absorbance; 360,000 compounds, 1.2% hits;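 note: 0% = DMSO wells and 100% = wells lacking the enzyme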
CCHF vOTU inh-1: blocks the CCHF virus ovarian tumor domain protease; AID 651958; inhibition, % at 11.5 µM; CCHFV vOTU protease, Pep-AMC fluorescence; 370,000 compounds, 0.55% hits; note: 0% = vehicle wells with enzyme and 100% = no enzyme wells
3CLpro inhibitor: SARS-CoV 3CLpro protease inhibition; P0C6X7; recombinant SARS-CoV 3CLpro, quenched FRET peptide cleavage; inhibition, % at 6 µM; 290,000 compounds, 0.14% hits; AID 1706; in the data active = inhibition above about 12%
RecA splice inh: inhibitors of M. tuberculosis RecA intein splicing | cell-free RecA intein splicing, fluorescence | inhibition, % (concentration not given with the values) | 290,000 compounds, 0.75% hits | AID 2221; in the data active = inhibition above about 30%;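 note: 0% = vehicle wells and 100% = reference inhibitor control wells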
Target sequence (P9WHJ3 whole entry, looked up, canonical isoform): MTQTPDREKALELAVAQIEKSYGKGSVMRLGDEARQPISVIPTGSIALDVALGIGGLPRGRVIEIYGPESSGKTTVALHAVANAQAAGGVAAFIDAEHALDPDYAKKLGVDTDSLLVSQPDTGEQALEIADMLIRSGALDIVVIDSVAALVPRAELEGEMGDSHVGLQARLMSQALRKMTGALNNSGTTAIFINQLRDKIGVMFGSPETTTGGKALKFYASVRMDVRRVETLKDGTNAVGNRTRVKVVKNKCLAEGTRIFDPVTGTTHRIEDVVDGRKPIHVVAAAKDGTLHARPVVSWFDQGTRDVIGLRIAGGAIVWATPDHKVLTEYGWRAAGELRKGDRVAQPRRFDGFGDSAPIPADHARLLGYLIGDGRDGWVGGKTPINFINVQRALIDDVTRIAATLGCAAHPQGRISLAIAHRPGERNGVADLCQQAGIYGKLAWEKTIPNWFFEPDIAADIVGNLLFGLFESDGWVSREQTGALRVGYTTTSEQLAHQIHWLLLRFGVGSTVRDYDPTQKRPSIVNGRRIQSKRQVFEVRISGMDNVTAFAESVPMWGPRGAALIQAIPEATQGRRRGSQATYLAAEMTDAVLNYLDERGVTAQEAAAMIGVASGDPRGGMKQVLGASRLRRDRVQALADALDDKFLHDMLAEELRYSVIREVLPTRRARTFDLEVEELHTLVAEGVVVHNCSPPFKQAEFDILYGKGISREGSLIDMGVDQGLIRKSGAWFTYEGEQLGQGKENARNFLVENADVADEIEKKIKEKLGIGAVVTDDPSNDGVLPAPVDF
Mtb FBA inh: Mtb fructose-bisphosphate aldolase inhibition; purified M. tuberculosis FBA, fluorescence read-out; inhibition, % at 1 µM; 360,000 compounds, 2.3% hits; AID 588726; in the data active = inhibition above about 27%;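 note: 0% = vehicle and 100% = reference inhibitor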
CCHF vOTU inh-2: CCHFV vOTU protease inhibition, confirmation; inhibition, % at 11.5 µM; shares compounds with CCHF vOTU inh-1; 1,900 compounds, 17% hits; Recombinant CCHFV vOTU, Pep-AMC fluorescence
An asterisk follows results filed as active; · = no result given. Shown are actives, neighbours in structure and some others; about 4.7% of the full set was active somewhere. Cut-off read from the data, not from the text of the source, unless noted: active = inhibition above about 30%; inactive = the rest.

SMILES | DUSP3 inh | GDH-TPI inh | CCHF vOTU inh-1 | 3CLpro inhibitor | RecA splice inh | Mtb FBA inh | CCHF vOTU inh-2
O=C(/C(C=Nc1ccc(F)cc1)=C(/O)c1ccco1)C(F)(F)F | 8 | 17 | 33* | 2 | -1 | -1 | -6
CN1CCc2c(sc3c2c(=O)n(-c2ccccc2)c2nnc(SCc4ccc(F)cc4)n32)C1 | · | 10 | -3 | · | · | 0 | ·
CCN(CC(=O)Nc1ccccc1C(F)(F)F)CC(=O)c1[nH]c(C)c(C(C)=O)c1C | · | 16 | 38* | · | · | 4 | -17
O=c1oc(-c2cccnc2)nc2ccccc12 | 25 | 1 | 4 | 1 | 1 | 5 | ·
CC(C)(C)CC(C)(C)NC(=O)Nc1cccc([N+](=O)[O-])c1 | 15 | -16 | 39* | 0 | 4 | -3 | -12
CN(C)c1ccc(C=c2c3cc(O)ccc3n3c2cc(-c2ccccc2)[n+]3C)cc1 | · | 23 | 47* | · | · | -5 | 41*
C[C@@H]1CN([C@H](C)CO)C(=O)CCCn2nncc2CO[C@@H]1CN(C)C(=O)Nc1ccccc1 | · | · | 2 | · | · | · | ·
CCCCCCN1C[C@H](n2cc(COC(=O)c3ccccc3)nn2)[C@@H](O)C[C@@H]1c1ccc(Cl)cc1 | · | -5 | 32* | · | · | -3 | 11
Cc1cc(SCC(=O)NC2CC2)nc2ccccc12 | · | -3 | 40* | · | · | 0 | -1
Cc1cccc(C)c1-n1cccc1/C=C1/C(=N)N2C(=NC1=O)SN=C2S(C)(=O)=O | 7 | 32* | 35* | 6 | 15 | -4 | 23
CC(NC(=O)C=Cc1ccco1)C(=O)NC(Cc1ccccc1)C(N)=O (configuration not stated) | · | · | -6 | · | · | · | ·
O=C1CC(N2CCN(c3ccccc3)CC2)C(=O)N1c1ccc(Cl)cc1 (configuration not stated) | 14 | 5 | -5 | -1 | 1 | 0 | ·
C=CCN1CC(COCc2ccccc2)OCCS1(=O)=O (configuration not stated) | · | · | -4 | · | · | · | ·
O=C(c1ccc(Br)o1)N1CCC(c2nc3ccccc3[nH]2)CC1 | · | -7 | 34* | · | 1 | 0 | -27
COc1ccc(/C=N/Nc2nnc(C)n2N)cc1OC(C)=O | -2 | 1 | 93* | -4 | 7 | -3 | -14
COc1cc(/C=N/NC(=O)c2cccc([N+](=O)[O-])c2)ccc1O | 22 | 16 | -3 | 1 | -5 | -2 | ·
Cc1c(Cl)cnc(NC(=O)COC(=O)c2ccc([N+](=O)[O-])s2)c1Cl | 21 | 12 | 74* | 1 | 7 | -5 | 74*
Cn1c(N)c(C(=O)COC(=O)c2ccc([N+](=O)[O-])o2)c(=O)n(C)c1=O | 10 | 1 | 44* | 5 | -4 | 0 | -5
CC(C)(C)CC(C)(C)NC(=O)CSCC(=O)Nc1ccc2ccccc2c1 | 1 | 4 | 30* | 9 | 4 | -1 | 12
O=C(NCc1ccco1)c1ccccc1Nc1ccc(F)cc1 | -2 | 3 | 31* | 9 | 10 | 0 | -5
COc1cccc(C(c2nnnn2C2CCCC2)N2CCN(C/C=C/c3ccccc3)CC2)c1OC (configuration not stated) | · | · | 9 | · | · | 2 | ·
COc1ccc(S(=O)(=O)Nc2noc3ccccc23)cc1 | 7 | 5 | -4 | -3 | -3 | -1 | ·
CN1CCN(S(=O)(=O)c2cccc(C(=O)NCCOc3ccccc3F)c2)CC1 | -3 | 1 | 12 | 0 | 2 | -2 | ·
Oc1ccc(NCc2ccccc2OCc2ccccc2)cc1 | -6 | 2 | 51* | -6 | 14 | -1 | 17
O=C(Nc1cccc2ccccc12)C1CCN(C(=O)NCc2ccccc2)CC1 | 10 | 2 | 35* | 3 | 4 | 1 | 4
COc1ccc(-c2oc3ccccc3c2C(=O)OCc2ccc([N+](=O)[O-])cc2)cc1 | 1 | 2 | 9 | -3 | 1 | 2 | ·
Cc1ccc([C@H]2C(C(=O)O)=CC[C@@H](c3ccc(C)cc3)N2S(=O)(=O)c2ccccc2C)cc1 | · | 4 | 35* | · | · | -1 | -6
Cc1cc(C)nc(OC(=O)c2ccc(Cl)cc2Cl)n1 | 30 | · | 30* | 5 | 6 | · | -22
Cc1cccc(-c2cccc3c4c([nH]c23)[C@@H]2C[C@H](N(C)C(=O)c3ccccc3F)[C@H]([C@H](C)O)CN2CC4)c1 | · | · | 10 | · | · | · | ·
O=C(Nc1cccc(C(=O)O)c1)/C(=C\c1ccco1)NC(=O)c1ccc(Br)o1 | 11 | 20 | 20 | 2 | 1 | 0 | ·

From PubChem BioAssay
